Assay results reported in the supplement of paper PMC11732987, “Enantioselective OTUD7B fragment discovery through chemoproteomics screening and high-throughput optimisation” (Communications Chemistry, 2025).

Key:
Assay in all cases: log2 ratio of Biotin-Ahx-Ub-VS probe labelling (fragment/DMSO); higher = less target engagement (more negative = stronger competition), active = hit call of the paper (q ≤ 0.05, log2 ratio ≤ -1)
Conditions in all cases: compound concentration: 200 uM; treatment time: 3 h
USP42 = target: T1, USP42 (UniProt Q9H9J4)
T1 sequence (whole entry): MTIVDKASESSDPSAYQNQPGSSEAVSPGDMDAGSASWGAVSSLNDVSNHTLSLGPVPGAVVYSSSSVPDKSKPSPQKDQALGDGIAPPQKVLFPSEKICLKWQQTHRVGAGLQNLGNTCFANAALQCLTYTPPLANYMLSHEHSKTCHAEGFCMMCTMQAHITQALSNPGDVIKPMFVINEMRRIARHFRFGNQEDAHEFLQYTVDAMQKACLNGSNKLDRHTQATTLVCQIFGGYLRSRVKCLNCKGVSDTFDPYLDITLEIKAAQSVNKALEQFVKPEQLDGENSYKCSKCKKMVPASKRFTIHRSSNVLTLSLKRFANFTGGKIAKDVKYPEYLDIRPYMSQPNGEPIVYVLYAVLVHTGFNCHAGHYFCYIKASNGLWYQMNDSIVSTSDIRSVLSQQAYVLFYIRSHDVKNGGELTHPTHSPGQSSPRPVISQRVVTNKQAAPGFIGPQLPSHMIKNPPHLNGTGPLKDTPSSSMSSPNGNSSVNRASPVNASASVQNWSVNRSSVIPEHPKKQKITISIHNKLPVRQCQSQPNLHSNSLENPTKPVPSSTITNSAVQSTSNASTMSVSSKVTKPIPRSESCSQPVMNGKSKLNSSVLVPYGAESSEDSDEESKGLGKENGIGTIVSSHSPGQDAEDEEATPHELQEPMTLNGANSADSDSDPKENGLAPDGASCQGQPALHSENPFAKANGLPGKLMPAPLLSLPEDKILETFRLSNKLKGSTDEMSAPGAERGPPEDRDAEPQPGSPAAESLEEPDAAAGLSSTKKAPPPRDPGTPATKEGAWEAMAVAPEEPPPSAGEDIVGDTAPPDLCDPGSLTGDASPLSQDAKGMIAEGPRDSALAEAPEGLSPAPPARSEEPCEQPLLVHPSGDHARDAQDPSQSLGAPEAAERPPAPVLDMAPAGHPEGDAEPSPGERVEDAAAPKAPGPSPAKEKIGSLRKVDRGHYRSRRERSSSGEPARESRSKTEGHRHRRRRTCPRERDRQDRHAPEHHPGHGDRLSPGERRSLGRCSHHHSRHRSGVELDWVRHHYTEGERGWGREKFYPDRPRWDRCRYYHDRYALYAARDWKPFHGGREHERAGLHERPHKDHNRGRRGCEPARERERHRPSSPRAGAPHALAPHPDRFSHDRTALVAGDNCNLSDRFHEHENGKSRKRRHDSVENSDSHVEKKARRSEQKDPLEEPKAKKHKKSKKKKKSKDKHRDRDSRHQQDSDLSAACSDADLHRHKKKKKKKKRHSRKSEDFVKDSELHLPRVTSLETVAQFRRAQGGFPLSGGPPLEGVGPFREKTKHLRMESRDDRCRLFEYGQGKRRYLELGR
How it was run: (§1)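 HEK293T lysate (495 µg per sample, in Tris/CHAPS/IGEPAL buffer with protease inhibitors) was exposed in triplicate for 3 h to fragment at 200 µM or to vehicle, then to Biotin-Ahx-Ub-VS at 0.5 µM final for 1 h. Labelled DUBs were enriched on NeutrAvidin, digested with LysC and trypsin, and analysed by diaPASEF LC-MS/MS. Spectronaut label-free quantities were normalised to the global median, and values are average log2 ratios of fragment over vehicle from an unpaired t-test. Only proteins with ≥2 unique peptides were used.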

USP46 = USP46 (UniProt P62068)
How it was run: as §1

USP47 = target: T2, USP47 (UniProt Q96K76)
T2 sequence (whole entry): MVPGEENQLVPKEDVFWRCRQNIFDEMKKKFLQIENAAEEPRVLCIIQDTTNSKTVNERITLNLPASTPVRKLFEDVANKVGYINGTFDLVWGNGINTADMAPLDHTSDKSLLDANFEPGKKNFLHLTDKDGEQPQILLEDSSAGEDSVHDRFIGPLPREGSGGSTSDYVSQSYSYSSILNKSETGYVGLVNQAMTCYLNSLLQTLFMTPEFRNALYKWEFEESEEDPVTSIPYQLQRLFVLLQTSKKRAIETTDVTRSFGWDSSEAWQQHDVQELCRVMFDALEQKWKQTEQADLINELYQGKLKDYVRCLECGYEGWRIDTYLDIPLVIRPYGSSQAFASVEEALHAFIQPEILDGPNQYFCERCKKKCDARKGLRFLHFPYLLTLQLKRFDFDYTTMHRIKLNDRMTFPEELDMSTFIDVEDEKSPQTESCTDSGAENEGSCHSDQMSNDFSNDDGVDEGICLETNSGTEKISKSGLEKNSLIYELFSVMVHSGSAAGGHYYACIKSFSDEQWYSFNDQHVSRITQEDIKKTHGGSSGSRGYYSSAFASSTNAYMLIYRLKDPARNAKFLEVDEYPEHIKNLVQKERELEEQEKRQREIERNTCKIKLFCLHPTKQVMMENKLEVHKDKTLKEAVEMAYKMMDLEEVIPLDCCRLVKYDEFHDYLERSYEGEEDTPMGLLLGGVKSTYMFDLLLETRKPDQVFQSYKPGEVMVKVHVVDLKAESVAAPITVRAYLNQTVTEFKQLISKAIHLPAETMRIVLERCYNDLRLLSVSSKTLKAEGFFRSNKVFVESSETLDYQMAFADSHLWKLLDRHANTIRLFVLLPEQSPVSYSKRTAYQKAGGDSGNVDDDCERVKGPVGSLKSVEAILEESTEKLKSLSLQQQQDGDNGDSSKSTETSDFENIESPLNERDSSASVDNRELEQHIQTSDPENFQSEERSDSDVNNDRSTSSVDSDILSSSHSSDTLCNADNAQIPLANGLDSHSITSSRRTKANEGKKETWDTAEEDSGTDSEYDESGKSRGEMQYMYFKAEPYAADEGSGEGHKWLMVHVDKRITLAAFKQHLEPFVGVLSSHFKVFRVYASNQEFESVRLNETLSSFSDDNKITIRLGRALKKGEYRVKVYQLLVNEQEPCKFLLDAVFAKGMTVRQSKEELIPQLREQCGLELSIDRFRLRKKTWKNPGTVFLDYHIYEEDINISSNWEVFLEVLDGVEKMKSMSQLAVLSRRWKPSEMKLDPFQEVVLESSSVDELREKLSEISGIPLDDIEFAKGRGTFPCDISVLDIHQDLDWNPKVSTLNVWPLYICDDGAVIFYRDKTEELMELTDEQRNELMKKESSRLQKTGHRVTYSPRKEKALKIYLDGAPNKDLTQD
How it was run: as §1

USP48 = target: T3, USP48 (UniProt Q86UV5)
T3 sequence (whole entry): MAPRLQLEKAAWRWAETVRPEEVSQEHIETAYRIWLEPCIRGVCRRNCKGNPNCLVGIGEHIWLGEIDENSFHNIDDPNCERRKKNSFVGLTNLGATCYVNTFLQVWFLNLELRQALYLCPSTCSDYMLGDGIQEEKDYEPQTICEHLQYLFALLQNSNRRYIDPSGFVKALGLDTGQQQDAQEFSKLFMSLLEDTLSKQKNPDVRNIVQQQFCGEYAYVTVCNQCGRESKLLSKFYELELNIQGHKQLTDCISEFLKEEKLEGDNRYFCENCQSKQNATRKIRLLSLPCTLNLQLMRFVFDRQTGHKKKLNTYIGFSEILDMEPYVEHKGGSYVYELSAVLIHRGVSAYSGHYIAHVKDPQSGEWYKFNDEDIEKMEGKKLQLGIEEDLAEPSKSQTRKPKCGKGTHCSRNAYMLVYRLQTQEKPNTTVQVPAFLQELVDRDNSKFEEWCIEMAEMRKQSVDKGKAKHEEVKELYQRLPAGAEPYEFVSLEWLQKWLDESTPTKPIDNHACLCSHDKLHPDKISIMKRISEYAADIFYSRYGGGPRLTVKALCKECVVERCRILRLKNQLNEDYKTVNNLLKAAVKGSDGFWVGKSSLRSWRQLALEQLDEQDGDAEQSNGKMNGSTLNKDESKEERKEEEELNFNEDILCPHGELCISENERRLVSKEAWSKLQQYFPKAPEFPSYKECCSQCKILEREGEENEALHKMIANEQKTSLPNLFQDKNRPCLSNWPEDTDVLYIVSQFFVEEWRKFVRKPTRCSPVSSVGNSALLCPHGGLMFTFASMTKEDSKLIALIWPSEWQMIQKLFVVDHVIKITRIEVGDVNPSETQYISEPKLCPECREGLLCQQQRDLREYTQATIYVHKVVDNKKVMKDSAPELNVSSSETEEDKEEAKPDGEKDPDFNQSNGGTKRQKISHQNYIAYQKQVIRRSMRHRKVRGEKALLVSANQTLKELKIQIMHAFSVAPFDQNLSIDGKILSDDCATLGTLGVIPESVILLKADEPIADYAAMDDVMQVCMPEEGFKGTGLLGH
How it was run: as §1

USP5 = target: T4, USP5 (UniProt P45974)
T4 sequence (whole entry): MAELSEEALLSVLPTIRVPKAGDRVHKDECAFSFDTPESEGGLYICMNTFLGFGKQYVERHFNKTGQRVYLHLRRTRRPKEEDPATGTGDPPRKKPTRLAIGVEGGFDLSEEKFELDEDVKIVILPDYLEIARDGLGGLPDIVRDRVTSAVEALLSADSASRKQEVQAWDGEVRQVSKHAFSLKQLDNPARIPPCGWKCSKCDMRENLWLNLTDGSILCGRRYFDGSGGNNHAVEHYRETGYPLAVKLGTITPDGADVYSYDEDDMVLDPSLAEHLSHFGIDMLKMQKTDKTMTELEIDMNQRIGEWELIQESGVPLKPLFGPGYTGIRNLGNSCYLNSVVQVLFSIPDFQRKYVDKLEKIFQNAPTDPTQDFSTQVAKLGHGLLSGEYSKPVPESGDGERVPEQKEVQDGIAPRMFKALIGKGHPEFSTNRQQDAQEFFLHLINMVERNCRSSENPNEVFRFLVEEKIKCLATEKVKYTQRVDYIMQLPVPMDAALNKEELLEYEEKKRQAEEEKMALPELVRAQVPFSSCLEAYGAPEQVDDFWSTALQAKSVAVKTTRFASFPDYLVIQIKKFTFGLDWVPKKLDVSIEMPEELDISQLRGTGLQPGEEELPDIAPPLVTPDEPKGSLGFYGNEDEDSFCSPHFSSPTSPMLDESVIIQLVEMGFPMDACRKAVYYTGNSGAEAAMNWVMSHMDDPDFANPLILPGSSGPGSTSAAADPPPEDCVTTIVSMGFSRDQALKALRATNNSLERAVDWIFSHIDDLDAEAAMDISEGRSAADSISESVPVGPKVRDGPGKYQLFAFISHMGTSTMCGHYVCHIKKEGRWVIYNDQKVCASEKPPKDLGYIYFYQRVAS
How it was run: as §1

USP54 = USP54 (UniProt Q70EL1)
How it was run: as §1

USP7 = USP7 (UniProt Q93009)
How it was run: as §1

USP8 = target: T5, USP8 (UniProt P40818)
T5 sequence (whole entry): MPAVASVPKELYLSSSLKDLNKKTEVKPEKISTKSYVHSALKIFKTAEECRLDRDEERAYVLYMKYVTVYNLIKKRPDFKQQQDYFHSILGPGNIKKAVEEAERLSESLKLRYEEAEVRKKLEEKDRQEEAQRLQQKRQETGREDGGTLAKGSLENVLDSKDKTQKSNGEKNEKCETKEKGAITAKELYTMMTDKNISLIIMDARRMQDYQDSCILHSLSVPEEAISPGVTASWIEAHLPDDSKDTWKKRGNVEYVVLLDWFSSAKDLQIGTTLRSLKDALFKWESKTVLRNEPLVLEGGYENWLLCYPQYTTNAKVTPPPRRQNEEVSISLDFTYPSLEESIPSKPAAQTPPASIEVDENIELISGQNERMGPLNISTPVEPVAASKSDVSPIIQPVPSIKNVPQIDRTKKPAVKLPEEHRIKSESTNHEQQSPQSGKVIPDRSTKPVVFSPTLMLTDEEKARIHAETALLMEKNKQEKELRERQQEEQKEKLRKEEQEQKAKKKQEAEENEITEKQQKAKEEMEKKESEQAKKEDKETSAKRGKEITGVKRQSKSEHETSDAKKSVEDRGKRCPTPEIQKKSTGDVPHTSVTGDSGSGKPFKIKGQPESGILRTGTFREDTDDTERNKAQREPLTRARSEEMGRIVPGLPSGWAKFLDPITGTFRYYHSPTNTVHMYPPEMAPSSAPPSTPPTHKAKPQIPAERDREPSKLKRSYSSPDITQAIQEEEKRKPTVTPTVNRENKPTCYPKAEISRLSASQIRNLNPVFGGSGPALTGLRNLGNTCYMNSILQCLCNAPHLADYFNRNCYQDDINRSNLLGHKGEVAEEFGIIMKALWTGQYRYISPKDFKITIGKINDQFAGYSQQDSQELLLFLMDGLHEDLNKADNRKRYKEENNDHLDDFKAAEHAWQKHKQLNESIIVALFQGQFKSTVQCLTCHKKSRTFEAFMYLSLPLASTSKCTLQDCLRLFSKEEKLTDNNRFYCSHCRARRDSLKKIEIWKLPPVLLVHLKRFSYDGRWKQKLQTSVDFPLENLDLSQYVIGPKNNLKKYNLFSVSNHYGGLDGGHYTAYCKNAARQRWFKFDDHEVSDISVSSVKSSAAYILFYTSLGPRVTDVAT
How it was run: as §1

Measured: log2 ratio of Biotin-Ahx-Ub-VS probe labelling

USP46, sequence (P62068 whole entry): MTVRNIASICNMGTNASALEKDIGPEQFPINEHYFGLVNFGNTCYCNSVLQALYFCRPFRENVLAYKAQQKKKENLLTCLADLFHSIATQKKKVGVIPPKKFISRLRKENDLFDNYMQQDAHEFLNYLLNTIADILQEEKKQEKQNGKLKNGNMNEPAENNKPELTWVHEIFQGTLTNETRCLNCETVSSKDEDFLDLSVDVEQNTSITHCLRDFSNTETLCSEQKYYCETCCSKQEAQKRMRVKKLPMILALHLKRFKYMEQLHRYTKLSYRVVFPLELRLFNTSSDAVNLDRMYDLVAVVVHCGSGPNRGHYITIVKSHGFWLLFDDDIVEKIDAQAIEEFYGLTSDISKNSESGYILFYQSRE
USP54, sequence (Q70EL1 whole entry): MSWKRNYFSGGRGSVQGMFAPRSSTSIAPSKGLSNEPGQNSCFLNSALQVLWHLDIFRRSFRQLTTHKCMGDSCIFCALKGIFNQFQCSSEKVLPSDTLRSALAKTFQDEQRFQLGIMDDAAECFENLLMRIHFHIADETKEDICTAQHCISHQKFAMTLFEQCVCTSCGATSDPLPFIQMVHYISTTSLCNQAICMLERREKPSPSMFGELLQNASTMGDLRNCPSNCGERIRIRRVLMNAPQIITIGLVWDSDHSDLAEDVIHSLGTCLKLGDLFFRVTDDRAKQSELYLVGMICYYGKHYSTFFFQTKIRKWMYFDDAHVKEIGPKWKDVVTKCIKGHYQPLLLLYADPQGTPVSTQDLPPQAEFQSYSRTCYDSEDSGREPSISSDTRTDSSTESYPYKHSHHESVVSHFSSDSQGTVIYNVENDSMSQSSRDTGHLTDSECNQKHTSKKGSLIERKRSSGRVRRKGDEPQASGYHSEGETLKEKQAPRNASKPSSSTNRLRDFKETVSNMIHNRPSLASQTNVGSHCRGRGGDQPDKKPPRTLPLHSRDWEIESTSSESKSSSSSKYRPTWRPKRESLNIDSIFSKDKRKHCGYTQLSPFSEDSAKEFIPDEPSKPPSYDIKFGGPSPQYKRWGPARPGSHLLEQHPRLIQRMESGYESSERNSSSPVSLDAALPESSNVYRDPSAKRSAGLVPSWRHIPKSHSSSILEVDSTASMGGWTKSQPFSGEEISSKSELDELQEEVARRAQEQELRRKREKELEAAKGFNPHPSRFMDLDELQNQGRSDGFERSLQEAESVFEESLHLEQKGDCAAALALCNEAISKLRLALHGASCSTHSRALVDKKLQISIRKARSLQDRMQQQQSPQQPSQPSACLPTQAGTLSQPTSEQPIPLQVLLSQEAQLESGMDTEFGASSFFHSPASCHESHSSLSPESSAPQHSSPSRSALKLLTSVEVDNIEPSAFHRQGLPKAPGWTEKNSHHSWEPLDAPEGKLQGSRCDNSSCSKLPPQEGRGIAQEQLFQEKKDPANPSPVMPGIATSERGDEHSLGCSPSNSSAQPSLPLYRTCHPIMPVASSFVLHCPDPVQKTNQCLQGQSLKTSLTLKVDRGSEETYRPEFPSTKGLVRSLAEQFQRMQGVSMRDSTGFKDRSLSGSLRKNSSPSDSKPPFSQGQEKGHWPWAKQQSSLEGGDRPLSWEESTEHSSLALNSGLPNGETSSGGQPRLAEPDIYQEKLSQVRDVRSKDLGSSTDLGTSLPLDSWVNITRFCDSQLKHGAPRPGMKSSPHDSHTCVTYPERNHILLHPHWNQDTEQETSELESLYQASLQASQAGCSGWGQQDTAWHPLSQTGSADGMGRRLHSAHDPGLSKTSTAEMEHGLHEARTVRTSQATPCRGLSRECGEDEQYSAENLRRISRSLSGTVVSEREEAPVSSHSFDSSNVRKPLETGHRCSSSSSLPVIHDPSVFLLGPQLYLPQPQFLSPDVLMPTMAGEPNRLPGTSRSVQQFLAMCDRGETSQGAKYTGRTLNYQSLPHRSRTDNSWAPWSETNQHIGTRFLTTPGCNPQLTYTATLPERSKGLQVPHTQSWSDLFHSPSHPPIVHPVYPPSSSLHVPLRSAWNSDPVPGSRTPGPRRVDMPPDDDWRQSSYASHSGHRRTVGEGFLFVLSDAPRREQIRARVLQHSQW
USP7, sequence (Q93009 whole entry, looked up): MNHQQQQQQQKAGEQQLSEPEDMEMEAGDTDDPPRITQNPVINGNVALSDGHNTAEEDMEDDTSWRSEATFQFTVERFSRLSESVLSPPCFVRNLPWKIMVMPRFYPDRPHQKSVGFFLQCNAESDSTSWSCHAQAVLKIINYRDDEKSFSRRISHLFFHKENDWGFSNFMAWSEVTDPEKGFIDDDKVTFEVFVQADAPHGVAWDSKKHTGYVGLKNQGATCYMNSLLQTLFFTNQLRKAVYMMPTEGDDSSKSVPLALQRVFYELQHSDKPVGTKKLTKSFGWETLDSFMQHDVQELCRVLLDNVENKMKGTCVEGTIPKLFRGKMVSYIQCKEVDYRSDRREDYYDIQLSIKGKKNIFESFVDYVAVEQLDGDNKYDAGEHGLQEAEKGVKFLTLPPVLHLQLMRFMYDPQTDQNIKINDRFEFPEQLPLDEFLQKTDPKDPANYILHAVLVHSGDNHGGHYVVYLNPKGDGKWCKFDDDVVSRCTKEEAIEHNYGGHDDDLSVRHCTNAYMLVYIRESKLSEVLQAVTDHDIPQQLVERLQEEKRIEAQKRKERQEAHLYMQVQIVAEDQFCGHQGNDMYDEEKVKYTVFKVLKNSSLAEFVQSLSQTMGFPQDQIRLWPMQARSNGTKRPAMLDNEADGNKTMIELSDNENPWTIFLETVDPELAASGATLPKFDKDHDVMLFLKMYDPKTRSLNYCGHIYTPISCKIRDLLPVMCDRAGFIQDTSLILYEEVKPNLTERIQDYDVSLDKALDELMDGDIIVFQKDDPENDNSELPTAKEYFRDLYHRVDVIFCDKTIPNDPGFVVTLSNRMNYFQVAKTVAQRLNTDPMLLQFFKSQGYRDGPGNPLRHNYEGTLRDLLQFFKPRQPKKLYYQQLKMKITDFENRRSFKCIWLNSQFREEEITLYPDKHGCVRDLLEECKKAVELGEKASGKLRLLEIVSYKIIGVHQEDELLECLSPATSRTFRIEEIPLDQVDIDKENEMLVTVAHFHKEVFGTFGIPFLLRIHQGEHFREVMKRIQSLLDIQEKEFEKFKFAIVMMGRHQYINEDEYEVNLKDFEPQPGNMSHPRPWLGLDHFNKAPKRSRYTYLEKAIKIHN

O=C(CCl)N[C@H]1CC[C@@H](CO)CC1
inactive: USP42 0.163 | USP46 -0.593 | USP47 -0.113 | USP48 -0.534 | USP5 -0.644 | USP54 1 | USP7 -0.752 | USP8 -0.969
